ChEMBL document CHEMBL4513216, “Probing the Open Global Health Chemical Diversity Library for Multistage-Active Starting Points for Next-Generation Antimalarials” (ACS Infect Dis, 2020)
Hit rate of the full screen: of about 69,000 compounds, about 8,600 (12%) showed an effect of 50% or more. Shown is part of a subset that was picked to be rich in strong results.

These molecules were tested on Plasmodium berghei (assay: Screen against P. berghei liver stage (PbLuc), transformed with Luciferase, at 10uM). Conditions: tested at 10 uM.
Assay type: functional, HepG2

SMILES	INHIBITION [%]
CCCc1nnc(NC(=O)N2CCCC2c2ccncc2)s1 (stereo not given)	59.2
Cc1cccc(C(=O)N2CCCC(c3noc(C)n3)C2)n1 (stereo not given)	4.71
O=C(c1cc(=O)n(-c2ccccc2)[nH]1)N1CCOCC(O)C1 (stereo not given)	0.546
Cc1[nH]c(=O)[nH]c(=O)c1CN1CCCC(CCc2ccccc2)C1 (stereo not given)	-38.2
COc1cccc(-c2noc(C3CCN(Cc4ccncc4)C3)n2)c1 (stereo not given)	78.2
Cc1nn(CC(C)C)c(N(C)C)c1CNCc1cccnc1N(C)C	43.7
Nc1cc2c(nn1)CCN(C(=O)CC1CCCC1)C2	2.26
Cc1ccc(CN(CCCn2ccnc2)Cc2[nH]cnc2C)s1	9.93
Cc1ccccc1CN(C)C(=O)c1cc(C2CCCN2C)ccn1 (stereo not given)	34
Cc1cc(CN2CC[C@H]3[C@H]2CCN3S(C)(=O)=O)oc1C	16.1
CS(=O)(=O)NCCC1CCCN(Cc2ccccc2F)C1 (stereo not given)	43.1
c1ccc([C@@H]2CN(Cc3cccnc3)C[C@H]2c2cc[nH]n2)cc1	27.2
COc1cccc(S(=O)(=O)N2C[C@H](OC)[C@]3(CCCO3)C2)c1	28.5
Cc1c(C2c3nc[nH]c3CCN2CCOCc2ccccc2)cnn1C (stereo not given)	27.5
Cc1cccc2c(CCNC(=O)NCC[S+](C)[O-])c[nH]c12 (stereo not given)	26.4
O=C(CCc1nccs1)N1CCN(c2nccs2)CC1	-2.19
O=C(NCc1cncc2c1CCN(CC1CCOC1)C2)c1ccco1 (stereo not given)	-46
COC(=O)c1sccc1CN1CCN(C(=O)c2ccc(C)o2)CC1	30.9
C[C@H]1C[C@H]2CN(C(=O)CCc3ccccc3)CC[C@H]2O1	-19
CC(C)CNC(=O)c1c(-n2cnnn2)sc2c1CCC2	14.2
NC(=O)CCn1cc(CNCCCc2csc(N)n2)c2ccccc21	29
Cc1nn(C)cc1C(=O)NCc1cc(N(C)C)nc2ccccc12	-17.8
CCc1nnc(Nc2cccc(C3CCN(C(=O)CO)CC3)n2)s1	11.1
Cc1nc(CC(=O)NCCNc2nccc(C(F)(F)F)n2)cs1	22.6
COCCC(=O)Nc1ccnn1-c1ccccc1	67.1
Cc1cccc(C)c1NCc1noc(C2CC2)n1	36.3
CC1(C(=O)N2CCN(c3cnccn3)CC2)CNCCO1 (stereo not given)	36.5

SMILES	INHIBITION [%]
CC(C)C[C@H](N)C(=O)N1CCSc2ccccc2C1	81.6
Cc1cccc(N2CC3(CCN(S(=O)(=O)c4cccs4)C3)CC2=O)c1 (stereo not given)	-4.82
COc1ncccc1CNC1CCc2c(ccc(=O)n2C)C1 (stereo not given)	60.2
O=C(c1sccc1C1CC1)N1CCCN(c2cccnn2)CC1	15.7
CC(C)Oc1ccccc1C1CC(=O)Nc2nc(N3CCOCC3)sc21 (stereo not given)	-41.2
COc1ccc(CNCc2c(C)nc3sc(C)cn23)c(OC)c1OC	64.6
Cc1ccccc1C1(CNC(=O)CCN2C(=O)CCC2=O)CC1	50.3
CCc1c(C)[nH]c2cc(C3CCN(Cc4ccncc4C)C3)nn2c1=O (stereo not given)	38.8
CS(=O)(=O)NC1CCN(Cc2coc(-c3ccccc3)n2)CC1	30.4
CO[C@H]1CN(Cc2nc3ccccc3n2C)C[C@@]12CCCO2	25.64
CNC(=O)[C@H]1C[C@@H]2CN(S(=O)(=O)c3ccccc3)C[C@@H]2N1C	30.1
Cc1cc(N2CCC3(CCCN(CCO)C3=O)C2)nc2ccccc12 (stereo not given)	57.2
Cc1nc(S(=O)(=O)N2CCSCC2)cn1C	-50.7
O=C(C1SCCc2ccccc21)N1CCC(O)CC1 (stereo not given)	50.8
OC1CCN(c2ccnc(NCCc3ccccc3Cl)n2)C1 (stereo not given)	93.6
Cn1nc(CN2CCCCC2)c2c1CN(C(=O)c1cccc(Cl)c1)C2	-41.8
CN(C)C(C(=O)NC1(CO)CCCC1)c1ccc(F)cc1 (stereo not given)	31.3
NC(=O)c1cc2c(nc1N1C[C@H]3OC(=O)N(C4CCCC4)[C@H]3C1)CCC2	5.05
CCC(C)CNc1ccc2oc(COC)nc2c1 (stereo not given)	-23.2
Cc1nnc(N2CCCC3(CN(c4ccccn4)CCO3)C2)o1 (stereo not given)	-34
CN1CCCC(CCCc2cccnc2)(C(N)=O)C1 (stereo not given)	50.1
NS(=O)(=O)c1ccc(NC(=O)CSc2ccc3c(c2)CCC3)cc1	66.8
CC(=O)N1CCC(NC(=O)c2ccc3c(c2O)OC(C)(C)C3)CC1	48.2
CN(Cc1cnc2ccccc2c1)C(=O)C(c1ccccc1F)N(C)C (stereo not given)	4.64
COc1cc(N2CCC3(CCN(C(=O)c4cccnc4)CC3)C2)ncn1	-3.77
O=S(=O)(c1ccccc1)N1CCOCC(Cc2cccnc2)C1 (stereo not given)	9.05
Cc1nc(C2CCCN2Cc2ccc(S(=O)(=O)N(C)C)o2)no1 (stereo not given)	22.3

SMILES	INHIBITION [%]
Cc1noc(C)c1CN(C)C(C)c1cccs1 (stereo not given)	46.4
Cc1nn(C)cc1C(=O)N1CCCC(n2nnc3cc(F)ccc32)C1 (stereo not given)	-3.31
Cc1nc(C(C)C)sc1C(=O)NCCNc1ncccn1	26.5
Cc1nc(CN2CCN(C(=O)C(c3ccccc3C)N(C)C)CC2)no1 (stereo not given)	6.66
CNc1nc(CNC(=O)Nc2cccc(CN(C)C)c2)cs1	-0.74
Cc1cc(C2CCC2)nc(N2CCN(Cc3nccn3C)CC2)n1	84.1
COc1ccccc1C(=O)NC(CC(=O)O)c1cccs1 (stereo not given)	-9.14
CCOCC1CN(S(C)(=O)=O)Cc2cnn(CC3CCOCC3)c21 (stereo not given)	30.1
CCN1CCC(CC(=O)NC[C@H]2CCc3ccccc3O2)CC1	39.9
COCCC(=O)N1CCC(c2cc3ncc(C)nc3[nH]2)CC1	15.9
CNc1nc(C2CCCN2C(C)=O)nc2c1CN(C1CCCC1)CC2 (stereo not given)	67.9
O=C(O)c1nnn(-c2ccc(C(F)(F)F)cc2)c1-c1ccncc1	18.4
COc1ccc(C(=O)N2CC[C@H](CO)[C@H](O)C2)c(C)c1	16.8
COC(=O)CCCNC(=O)N1CCc2c(F)ccc(F)c2C1	28.7
NC(=O)c1cc(NC(=O)N2CCCCCC2)ccc1F	-7.9
COc1cc(OC)cc(-c2cc(N)on2)c1	12.8
Cc1csc([C@H]2C[C@H]3CN(Cc4cc(C)on4)CC[C@@H]3O2)n1	46.6
COc1cc(CN2CCC(COCc3ccccc3)CC2)cc(OC)c1	33.7
c1coc(CN2C[C@@H]3CCCO[C@@H]3[C@H](N3CCCC3)C2)c1	24.5
Clc1cncc(NCc2cccc(OCCN3CCOCC3)c2)n1	58.5
COc1ccccc1-c1nccnc1C1CCN(C(C)=O)CC1	10
CCN1CCC(NC(=O)CN2CC(n3nc(C)cc3C)C2)CC1	23.5
Cc1cc(C(=O)Nc2ccn(CCCN3CCCC3)n2)no1	38.4
CCc1ncncc1C(=O)N1CCCC(n2nc(C)nc2C)C1 (stereo not given)	-31.8
CC1CCCN(S(=O)(=O)NCc2ccccc2Cn2cncn2)C1 (stereo not given)	37.4
CC(C)(C)SCC(=O)NC(C)(C(N)=O)c1cccc(Cl)c1 (stereo not given)	-19.5
O=C(c1cnccn1)N1C[C@@H](OCc2ccncc2)[C@@H]2OCCC[C@@H]21	33

SMILES	INHIBITION [%]
CN1C[C@@H](O)[C@]2(CCN(C(=O)c3ccccc3)C2)S1(=O)=O	8.61
Cc1nnc(NC(=O)NCc2ccc(N3CCC(C)CC3)nc2)s1	33.3
CN(C)CCN1CCCC12CCN(C(=O)c1ccoc1)CC2	-44.2
O=C(c1ccc(-n2ccnc2)cc1)N1CCCC(n2ccnc2)C1 (stereo not given)	2.3
CCc1cnc2c(c1Nc1ccc(OC)cc1)c(=O)n(C)c(=O)n2C	-50.5
NC(=O)CN(C(=O)c1cccc(C(F)(F)F)c1)C1CCCC1	-52.4
COCCN(Cc1ccc(C)cc1)Cc1c[nH]cn1	63.8
CCCC(=O)N1C[C@@H]2CCN(c3cnccn3)C[C@@H]2C1	-30.7
CNC(=O)[C@@H]1C[C@H]2CN(C(=O)c3ccco3)C[C@H]2N1C	7.84
Cc1cc(C)c(CNC(=O)N(C)Cc2ccoc2)c(=O)[nH]1	26.5
Cn1ccc(C(=O)NCc2ccc(N3CCOCC3)nc2)cc1=O	-29.9
O=S(=O)(c1ccccc1F)N1CCCC(c2nccs2)C1 (stereo not given)	61.7
CCC1CCC(NCCN2CCOCC2)CC1 (stereo not given)	49.4
CC(C)c1noc(CN(Cc2ccccc2F)C2CC2)n1	16.8
Cc1ccc(CNC(=O)CN2CCN(CCO)CC2)s1	5.64
O=C(NCCc1ccccn1)C1(n2cnnn2)CCCCC1	46.4
COCCC(=O)N1CCC2(COCc3c(C)nc(NCC4CC4)nc32)C1 (stereo not given)	33
O=C(NCCn1ccnc1)N1CCN(Cc2ccco2)CC1	-37.7
O=C1CCN(Cc2cnc3c(-c4ccccc4)cnn3c2)CCN1	29.2
CN1CCN(C[C@H]2OC[C@@H]3CCN(Cc4ccsc4)C[C@@H]32)CC1	22.4
COCCNC(=O)CCn1ncc2c(Cl)cccc21	55.7
O=C(C1CC=CC1)N1CCC2(CCN(Cc3cccc(F)c3)CC2)C1	59.8
CSCC[C@@H](CO)Nc1ccc(-c2nc(-c3ccccc3C)no2)cn1	36.5
O=C(NC1CCN(C2CC2)CC1)c1cc(Cl)ccc1-n1cnnn1	62.8
